Laboratory results reported in the supplement of paper PMC6089552.
The campaign covered roughly 3,200 compounds. About 300 (9.4%) showed activity. The sample holds actives, similar compounds and a random draw of the others, so the mix is not that of the screen.

Tested on: A673/TR/shEF
Assay: cell viability (LOESS-normalised, relative to median of negative controls) (log2 ratio); higher = more viable cells (less compound effect), active = hit call of the paper (over 3 MAD below the median)
Conditions: treatment time: 72 h
In short: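 A673/TR/shEF Ewing sarcoma cells (1,500 per well, 384-well plates) were grown with or without doxycycline to induce EWS-FLI1 shRNA knockdown, starting 24 h before compounds. Library compounds at two or more concentrations, with DMSO controls, were added for three days. Cell viability was read by CellTiter-Glo luminescence on an Envision reader, then LOESS-corrected per plate, divided by the median of negative controls and log2-transformed. Hits were wells at least three median absolute deviations from the median of all screened wells.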

[1] = 0.25 µM, library screen: screen1, EWS-FLI1 expression: high (no doxycycline)
[2] = 0.25 µM, library screen: screen1, EWS-FLI1 expression: low (doxycycline-induced shRNA knockdown)
[3] = 2.5 µM, library screen: screen1, EWS-FLI1 expression: high (no doxycycline)
[4] = 2.5 µM, library screen: screen1, EWS-FLI1 expression: low (doxycycline-induced shRNA knockdown)
[5] = 0.25 µM, library screen: screen2, EWS-FLI1 expression: high (no doxycycline)
[6] = 0.25 µM, library screen: screen2, EWS-FLI1 expression: low (doxycycline-induced shRNA knockdown)
[7] = 2.5 µM, library screen: screen2, EWS-FLI1 expression: high (no doxycycline)
[8] = 2.5 µM, library screen: screen2, EWS-FLI1 expression: low (doxycycline-induced shRNA knockdown)
[9] = 0.103 µM, library screen: screen3, EWS-FLI1 expression: high (no doxycycline)
[10] = 0.103 µM, library screen: screen3, EWS-FLI1 expression: low (doxycycline-induced shRNA knockdown)
[11] = 0.308 µM, library screen: screen3, EWS-FLI1 expression: high (no doxycycline)
[12] = 0.308 µM, library screen: screen3, EWS-FLI1 expression: low (doxycycline-induced shRNA knockdown)
[13] = 0.926 µM, library screen: screen3, EWS-FLI1 expression: high (no doxycycline)
[14] = 0.926 µM, library screen: screen3, EWS-FLI1 expression: low (doxycycline-induced shRNA knockdown)
[15] = 2.8 µM, library screen: screen3, EWS-FLI1 expression: high (no doxycycline)
[16] = 2.8 µM, library screen: screen3, EWS-FLI1 expression: low (doxycycline-induced shRNA knockdown)
[17] = 8.3 µM, library screen: screen3, EWS-FLI1 expression: high (no doxycycline)
[18] = 8.3 µM, library screen: screen3, EWS-FLI1 expression: low (doxycycline-induced shRNA knockdown)
[19] = 25 µM, library screen: screen3, EWS-FLI1 expression: high (no doxycycline)
[20] = 25 µM, library screen: screen3, EWS-FLI1 expression: low (doxycycline-induced shRNA knockdown)

Measured: cell viability (log2)

COc1cc(C2NC(=O)NC(C)=C2C(=O)Nc2cccc(Cl)c2)cc(OC)c1OC (stereo not drawn)
inactive: [1] 0.0796 | [2] 0.0843 | [3] 0.0754 | [4] -0.0585

O[Si](CCCN1CCCCC1)(c1ccc(F)cc1)C1CCCCC1 (stereo not drawn)
inactive: [5] 0.132 | [6] 0.0854 | [7] 0.109 | [8] 0.178

Cc1c(NC(=O)Nc2ccc3ccccc3c2)c(=O)n(-c2ccccc2)n1C
inactive: [1] 0.0897 | [2] 0.113 | [3] 0.056 | [4] 0.16

O=C(c1ccc(F)cc1)C1CCN(CCn2c(=O)[nH]c3ccccc3c2=O)CC1
active: [5] -0.282 | [6] -0.245 | [7] -2.12 | [8] -2.83

Cc1nc2ccccn2c(=O)c1CCN1CCC(C(=O)c2ccc(F)cc2)CC1
inactive: [1] 0.119 | [2] 0.184 | [5] 0.229 | [6] 0.127 | [3] 0.124 | [4] 0.101 | [7] 0.243 | [8] 0.107

CC1(C)C(=O)N(CCN2CCC(C(=O)c3ccc(F)cc3)CC2)c2ccccc21
inactive: [9] -0.034 | [10] 0.0315 | [5] 0.081 | [6] 0.0775 | [11] 0.05 | [12] 0.0455 | [13] 0.00913 | [14] 0.0245 | [7] 0.0771 | [8] 0.0581 | [15] -0.0171 | [16] 0.0924 | [17] -0.00458 | [18] 0.0164 | [19] 0.0894 | [20] 0.0236

COc1ccc2c(c1)CC[C@@H]1[C@@H]2CC[C@]2(C)[C@@H](NCCCCCCN3C(=O)CCC3=O)CC[C@@H]12
inactive: [5] 0.149 | [6] 0.104 | [7] 0.246 | [8] 0.108

COc1cccc2c(C)cc(=O)[nH]c12
inactive: [1] 0.0638 | [2] 0.0801 | [3] 0.144 | [4] 0.0702

C[C@@H]1CCC2[C@@H](C)[C@@H](O)O[C@@H]3OC4(C)CC[C@@H]1[C@@]23OO4 (stereo partly drawn)
inactive: [1] 0.104 | [2] 0.00583 | [3] 0.029 | [4] -0.122

CN(C)c1ccc(C=C2SC(=S)N(c3ccc(F)cc3)C2=O)cc1
inactive: [1] 0.0645 | [2] 0.154 | [3] 0.09 | [4] 0.192

C=CC(C)(C)c1c2c(c(O)c3c(=O)c4ccc(O)c(O)c4oc13)C=CC(C)(C)O2
inactive: [1] -0.0194 | [2] 0.182 | [3] -0.0746 | [4] 0.15

CC1C(=O)CC2CC1C2(C)C (stereo not drawn)
active: [1] -0.106
inactive: [2] 0.0655 | [3] 0.091 | [4] 0.103

NC(=O)c1ccccc1NC(=O)c1cc2ccccc2o1
inactive: [1] 0.112 | [2] 0.167 | [3] 0.0735 | [4] 0.103

O=C(O)CCCCCCCCCCCCC1C=CCC1 (stereo not drawn)
inactive: [1] 0.109 | [2] -0.0641 | [3] 0.133 | [4] 0.00345

CO[C@H]1C[C@H](O[C@@H]2/C(C)=C/C[C@@H]3C[C@@H](C[C@]4(CC[C@H](C)[C@@H](C5CCCCC5)O4)O3)OC(=O)[C@@H]3C=C(C)/C(=N/O)[C@H]4OC/C(=C\C=C\[C@@H]2C)[C@]43O)O[C@@H](C)[C@@H]1O
inactive: [1] 0.0971 | [2] 0.0732 | [3] 0.0965 | [4] 0.0106

CCC(C)[C@H]1O[C@]2(CC[C@@H]1C)CC1C[C@@H](C/C=C(\C)[C@@H](O[C@H]3C[C@H](OC)[C@@H](OC4C[C@H](OC)[C@@H](O)[C@H](C)O4)[C@H](C)O3)[C@@H](C)/C=C/C=C3\CO[C@@H]4[C@H](O)C(C)=C[C@@H](C(=O)O1)[C@]34O)O2.CO[C@H]1CC(O[C@H]2[C@H](C)O[C@@H](O[C@@H]3/C(C)=C/C[C@@H]4CC(C[C@]5(CC[C@H](C)[C@@H](C(C)C)O5)O4)OC(=O)[C@@H]4C=C(C)[C@@H](O)[C@H]5OC/C(=C\C=C\[C@@H]3C)[C@]54O)C[C@@H]2OC)O[C@@H](C)[C@@H]1O (stereo partly drawn)
active: [7] -0.104 | [15] -0.279 | [16] -0.285 | [17] -0.239 | [18] -0.115 | [19] -3.03 | [20] -1.99
inactive: [9] 0.062 | [10] 0.111 | [5] 0.0727 | [6] 0.0714 | [11] -0.0408 | [12] 0.0112 | [13] -0.0851 | [14] -0.0397 | [8] -0.0072

Cc1cc(=O)c2c(O)c3c(cc2o1)OC(C)(C)CC3
inactive: [1] -0.0169 | [2] 0.014 | [3] 0.0268 | [4] 0.147

CCC[C@H]1CC2=C(C[C@@H](CC)CC3=C1C(=O)OC3=O)C(=O)OC2=O
inactive: [1] 0.0818 | [2] 0.0576 | [3] 0.117 | [4] 0.0649

Cc1sc2c(=O)n3c(nc2c1C(=O)NCCc1ccccc1)CCCCC3
inactive: [1] 0.129 | [2] 0.0568 | [3] 0.167 | [4] 0.136

CC(C)CCC[C@@H](C)C1CC[C@H]2[C@@H]3CCC4=CC(=O)C=C[C@]4(C)[C@H]3CC[C@]12C (stereo partly drawn)
inactive: [1] 0.107 | [2] 0.0599 | [3] 0.105 | [4] 0.0638

c1ccc([C@@H]2CCC[C@@H]2NC2=NCCCCCCCCCCC2)cc1
inactive: [5] 0.117 | [6] 0.0677 | [7] 0.18 | [8] 0.156

CC1(C)C[C@@]23C(=O)CC[C@@H](O)C2(C)CC[C@H]13 (stereo partly drawn)
inactive: [1] 0.0615 | [2] -0.0504 | [3] 0.0572 | [4] 0.0807

COc1c(O)cc(C2Oc3c(c(O)cc(O)c3[C@H]3c4c(O)cc(O)cc4O[C@H](c4ccc(O)cc4)[C@@H]3O)C[C@H]2O)cc1O (stereo partly drawn)
inactive: [9] -0.000188 | [10] 0.0292 | [11] -0.0295 | [12] -0.00938 | [13] 0.0249 | [14] 0.0493 | [15] -0.0107 | [16] 0.0655 | [17] 0.0329 | [18] 0.11 | [19] 0.0402 | [20] 0.209
